Bioassay records deposited in PubChem by several laboratories.
This is a sample that favours compounds with a hit; in the whole collection about 1.1% have one here.
S1P4 antag: antagonists of human S1P4 receptor. S1P4-expressing cells, antagonist mode, reporter read-out. 220,000 tested, 0.26% active. inhibition, % at 4.98 µM. O95977. AID 1510; in the data active = inhibition above about 29%
Target sequence (O95977 whole entry, looked up): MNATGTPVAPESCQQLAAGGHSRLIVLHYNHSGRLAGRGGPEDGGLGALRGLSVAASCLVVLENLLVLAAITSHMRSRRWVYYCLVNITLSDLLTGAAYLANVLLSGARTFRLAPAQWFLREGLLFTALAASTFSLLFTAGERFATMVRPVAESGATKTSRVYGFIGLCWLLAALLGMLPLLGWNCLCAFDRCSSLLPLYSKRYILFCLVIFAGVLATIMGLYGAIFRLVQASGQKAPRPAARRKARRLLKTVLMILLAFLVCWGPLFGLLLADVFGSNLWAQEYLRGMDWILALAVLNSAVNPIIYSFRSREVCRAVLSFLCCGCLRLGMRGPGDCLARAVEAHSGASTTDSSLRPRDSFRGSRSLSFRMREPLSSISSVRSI
S1P4 ag: activates the human S1P4 receptor; AID 1509; 220,000 tested, 0.35% active; O95977; activation, % at 4.98 µM; S1P4-expressing cell line, agonist reporter assay; in the data active = activation above about 11%
p97 ATPase inh: human p97 ATPase inhibition. P55072. recombinant p97 ATPase, Kinase-Glo ATP luminescence, 3 h. inhibition, % at 8 µM. 220,000 tested, 0.42% active. AID 1481; in the data active = inhibition above about 15%
SUMO HTRF inh: inhibitors of human SUMOylation (UBC9). 290,000 tested, 0.36% active. inhibition, % at 35 µM. P63279. AID 2006. HTRF SUMOylation assay, SAE1/SAE2 + UBC9, in vitro; in the data active = inhibition above about 50%, passing the limit was not always enough
Redox H2O2 prof: compounds producing H2O2 with reducing agent – biochemical, NIH compound library profiling, artefact control for MLSCN library redox annotation, primary screen. 200,000 tested, 0.03% active. activation, % at 10 µM. AID 878. DTT-dependent redox cycling H2O2, phenol red/HRP absorbance; 100% = 100 µM peroxide control, 0% = buffer;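 active = activation of at least 50% relative to the plate's high and low controls in the primary single-dose screen; inactive = activation below 50%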;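 also: compound incubated with DTT at 0.8 mM final as the reducing agent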
S1P3 antag: antagonists of human S1P3 receptor | CHO S1P3 NFAT-BLA reporter, FRET fluorescence, antagonist mode | inhibition, % at 4.98 µM | 170,000 tested, 0.27% active | AID 485;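 active = inhibition above the plate cutoff, the mean inhibition of test wells on that plate plus 3 SD, cut at about 28% in these data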;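 also: cells challenged with S1P at its EC80 of 0.8 µM; blue over green emission ratio from cleaved BLA substrate after 4 h stimulation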
S1P4 ag conf: human S1P4 agonism, confirmation. shares compounds with S1P4 ag. S1P4 agonist cell-based reporter assay. activation, % at 4.98 µM. 740 tested, 7% active. AID 1523; in the data active = activation above about 12%
S1P1 agonist: counter-screen for S1P4 agonists: agonists of human S1P1; 740 tested, 4% active; S1P1 agonist cell-based assay, activation; shares compounds with S1P4 ag; activation, % at 4.98 µM; in the data active = activation above about 21%
S1P4 antag cf: confirmation of human S1P4 receptor antagonists; inhibition, % at 4.98 µM; 520 tested, 71% active; S1P4-expressing cell line, antagonist mode, reporter read-out; shares compounds with S1P4 antag; in the data active = inhibition above about 30%
S1P1 antag: counter-screen for S1P4 antagonists: antagonists of human S1P1; 520 tested, 37% active; shares compounds with S1P4 antag; inhibition, % at 4.98 µM; cell-based S1P1 antagonist counterscreen, inhibition; in the data active = inhibition above about 40%;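 also: receptor stimulated with S1P near its EC80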
A number is an active result; n = inactive; x = not tested or not shown.

SMILES	S1P4 antag	S1P4 ag	p97 ATPase inh	SUMO HTRF inh	Redox H2O2 prof	S1P3 antag	others
CCCNC(=O)c1ccc2c(=O)c(O)c(-c3ccc(C)cc3)[nH]c2c1	x	x	x	n	x	x
Cn1nc(C(C)(C)C)c([N+](=O)[O-])c1C(=O)NC1CCCCC1	x	x	x	n	x	x
CC(OC(=O)c1ccc(S(=O)(=O)N2CCCCC2)cc1)C(=O)NC1CCCCC1C (configuration not stated)	x	x	x	n	x	x
CN(C(=O)Cn1nnc(-c2cccnc2)n1)C1CCCCC1	n	n	n	n	x	n
CC(NC(=O)C(=O)N/N=C\c1cccc([N+](=O)[O-])c1)c1ccccc1 (configuration not stated)	n	n	n	n	n	n
CCOc1ccc(N(C)c2ccc(/C=C3/SC(=S)NC3=O)cc2)cc1	x	x	x	n	x	x
Cc1ccc(NC(=O)CCn2c(=O)[nH]c3ccsc3c2=O)cc1	n	n	n	n	n	n
COc1ccc([N+](=O)[O-])cc1NC(=O)Cc1ccc(Cl)cc1	n	15	n	n	n	n	S1P4 ag conf=n;S1P1 agonist=n
CC(=O)Nc1ccc(OC(=O)c2ccc(Br)c([N+](=O)[O-])c2)cc1	48	n	n	n	n	n	S1P4 antag cf=68;S1P1 antag=n
COc1ccc(-n2c(SCC(=O)N3CCCC3)nc3c([nH]c4ccccc43)c2=O)cc1	x	x	x	x	x	n
CCOc1ccc2nc(NC(=O)Nc3ccccc3)sc2c1	n	n	n	n	n	x
CN(C1=C(N2CCCCC2)C(=O)c2ccccc2C1=O)c1ccccc1	n	12	n	n	n	x	S1P4 ag conf=n;S1P1 agonist=n
Cc1ccc(S(=O)(=O)N(C)C)cc1NC(=O)COC(=O)c1n[nH]c(=O)c2ccccc12	n	25	n	n	n	n	S1P4 ag conf=n;S1P1 agonist=n
CCOC(=O)Cc1csc(NC(=O)CC)n1	n	n	n	n	n	n
CCOC(=O)c1ccc(N(C(=O)CNC(=O)c2ccco2)C(C(=O)NCC2CCCO2)c2ccc(OC)c(OC)c2)cc1 (configuration not stated)	x	x	x	n	x	x
Cn1cnc([N+](=O)[O-])c1S(=O)(=O)c1cccc(Cl)c1	48	n	n	n	n	n	S1P4 antag cf=47;S1P1 antag=63
CCOC(=O)CCCNC(=O)CSc1nnc(-c2ccccc2)c(-c2ccccc2)n1	x	x	x	n	x	x
COc1cc([N+](=O)[O-])c(C(=O)N2CCOCC2)c([N+](=O)[O-])c1	n	n	n	n	n	n
O=C(N/N=C/c1ccncc1)c1cccc(N/N=C/c2ccncc2)c1	n	n	n	n	n	n
COCCCNC(=O)c1ccc(Cn2c(=O)c3ccccc3n(Cc3ccccc3C#N)c2=O)cc1	n	58	n	n	n	x	S1P4 ag conf=n;S1P1 agonist=n
CC(C)NC(=O)C1COc2ccccc2O1 (configuration not stated)	n	64	n	n	n	n	S1P4 ag conf=n;S1P1 agonist=n
CC1=NN(c2ccccc2)C(=O)/C1=C\c1ccc(Br)s1	n	n	n	n	n	n
COC(=O)c1ccc(NC(=O)c2cc[n+]([O-])cc2)cc1	x	x	x	n	x	x
COCCNC(=O)Cn1c(=O)n(CCCCCC(=O)Nc2ccccc2)c(=O)c2sccc21	n	21	n	n	n	n	S1P4 ag conf=n;S1P1 agonist=n
Cc1ccccc1S(=O)(=O)/N=C(/Nc1c(C)n(C)n(-c2ccccc2)c1=O)c1ccccc1	n	n	n	n	n	n
O=C(N/N=C/C(Br)=C/c1ccccc1)c1n[nH]c2c1CCC2	32	n	n	n	n	x	S1P4 antag cf=46;S1P1 antag=82
N=c1c(C(=O)NCc2ccc3c(c2)OCO3)cc2c(=O)n3ccccc3nc2n1CC1CCCO1 (configuration not stated)	x	x	x	n	x	x
